Assay results as given in PubChem BioAssay AID1159580 (chemical genetic matrix, 2015).
“And” between values parts separate entries of the source, which are not always exact repeats. Identical values can stand only once. The campaign covered roughly 5,500 compounds. About 2,000 (36%) were called active. Roughly 18% stayed inconclusive and do not appear here. Rule as the data show it: active = normalized growth mostly below about 0.91 (no sharp cut-off); inconclusive = no clear call, values can overlap the other calls; inactive = mostly above about 0.92. The list shows a part of the results.

Test: chemical genetic growth profiling, strain panel (AID 1159580);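 also: tested at 20 µM; growth read once vehicle control cultures reached saturation at 30 °C; 1 = growth at the plate median or of vehicle wells; lower values mean less growth of the strain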
Conditions: S. cerevisiae deletion strains, growth OD

Measured: normalized growth

C1CCc2nnnn2CC1
inactive: locus YAL013W, strain DEP1, hits give low values 1.01 | locus YAL021C, strain ccr4, hits give low values 1.01 | locus YAL026C, strain drs2, hits give low values 1.01 | locus YAL030W, strain snc1, hits give low values 1 | locus YAL040C, strain CLN3, hits give low values 0.98 | locus YBL061C, strain skt5, hits give low values 1.01 | locus YBR009C, strain hhf1, hits give low values 1.01 | locus YBR021W, strain FUR4, hits give low values 1.01 | locus YBR023C, strain chs3, hits give low values 1.01 | locus YBR171W, strain sec66, hits give low values 1.01 | locus YBR229C, strain ROT2, hits give low values 1.01 | locus YBR231C, strain swc5, hits give low values 1 | locus YBR279W, strain paf1, hits give low values 1.01 | locus YCL011C, strain gbp2, hits give low values 1 | locus YCL016C, strain dcc1, hits give low values 1 | locus YCL029C, strain bik1, hits give low values 1.03 | locus YCL061C, strain MRC1 (second series), hits give low values 1 | locus YCL061C, strain MRC1, hits give low values 0.998 | locus YCL069W, strain vba3, hits give low values 1 | locus YCR088W, strain abp1, hits give low values 1.02 | locus YDL005C, strain med2, hits give low values 0.999 | locus YDL035C, strain GPR1, hits give low values 1.01 | locus YDL040C, strain nat1, hits give low values 1 | locus YDL074C, strain BRE1, hits give low values 1.03 | locus YDL101C, strain DUN1, hits give low values 1.03 | locus YDL134C, strain PPH21, hits give low values 1.01 | locus YDL185W, strain tfp1, hits give low values 1.01 | locus YDL192W, strain arf1, hits give low values 1.01 | locus YDR001C, strain nth1, hits give low values 1.01 | locus YDR069C, strain doa4, hits give low values 1.01 | locus YDR101C, strain arx1, hits give low values 1.01 | locus YDR137W, strain rgp1, hits give low values 1.02 | locus YDR150W, strain NUM1, hits give low values 1.01 and 1 | locus YDR159W, strain sac3, hits give low values 1 | locus YDR162C, strain NBP2, hits give low values 0.994 | locus YDR195W, strain ref2 0.985 | locus YDR297W, strain sur2, hits give low values 1.02 | locus YDR318W, strain mcm21, hits give low values 1.02 | locus YDR334W, strain swr1, hits give low values 1.01 | locus YDR335W, strain msn5, hits give low values 1.01 | locus YDR363W, strain ESC2, hits give low values 1.01 | locus YDR388W, hits give low values 1 | locus YDR392W, strain spt3, hits give low values 1.03 | locus YDR502C, strain sam2, hits give low values 1 | locus YEL003W, strain gim4, hits give low values 1.01 | locus YEL037C, strain rad23, hits give low values 1 | locus YEL061C, strain CIN8 (second series), hits give low values 1.01 | locus YEL061C, strain CIN8, hits give low values 1.01 | locus YER002W, strain NOP16, hits give low values 1.01 | locus YER015W, strain faa2, hits give low values 1 | locus YER016W, strain bim1, hits give low values 1.01 | locus YER110C, hits give low values 1.02 | locus YER111C, strain swi4, hits give low values 1 | locus YER155C, strain BEM2 (second series), hits give low values 1.02 | locus YER155C, strain BEM2, hits give low values 1 | locus YER167W, strain BCK2, hits give low values 1 | locus YFR010W, strain ubp6, hits give low values 1.01 | locus YGL078C, strain dbp3, hits give low values 1 | locus YGL086W, strain mad1, hits give low values 0.99 | locus YGL173C, strain kem1, hits give low values 1.02 | locus YGL227W, strain vid30, hits give low values 1 | locus YGL240W, strain doc1, hits give low values 1.01 | locus YGL248W, strain PDE1, hits give low values 1.01 | locus YGL253W, strain hxk2, hits give low values 1 | locus YGR078C, strain PAC10, hits give low values 1 and 1.03 | locus YGR135W, strain pre9, hits give low values 1.03 | locus YGR229C, strain SMI1, hits give low values 0.969 and 1.01 | locus YGR252W, strain gcn5, hits give low values 0.941 | locus YHR013C, strain ard1, hits give low values 1.02 | locus YHR027C, strain rpn1, hits give low values 1.01 | locus YHR030C, strain SLT2, hits give low values 1.01 and 0.966 | locus YHR079C, strain IRE1 (second series), hits give low values 1.02 | locus YHR079C, strain IRE1, hits give low values 0.964 | locus YHR094C, strain hxt1, hits give low values 1.01 | locus YHR129C, strain ARP1, hits give low values 1.02 | locus YHR142W, strain chs7, hits give low values 1.01 | locus YHR200W, strain rpn10, hits give low values 1.01 | locus YIL066C, strain RNR3, hits give low values 1.02 | locus YIL073C, strain SPO22, hits give low values 1.01 | locus YIL125W, strain kgd1, hits give low values 1 | locus YIR030C, strain dcg1, hits give low values 1.01 | locus YJL092W, strain hpr5, hits give low values 1 | locus YJL095W, strain BCK1 (second series), hits give low values 1 | locus YJL095W, strain BCK1, hits give low values 1.02 and 0.967 | locus YJL115W, strain asf1, hits give low values 0.993 | locus YJL129C, strain trk1, hits give low values 1.01 | locus YJL134W, strain LCB3, hits give low values 1.01 | locus YJL154C, strain vps35, hits give low values 1 | locus YJL164C, strain tpk1, hits give low values 1 | locus YJL166W, strain qcr8, hits give low values 1.01 | locus YJL168C, strain set2, hits give low values 1.01 | locus YJL187C, strain SWE1 (second series), hits give low values 1.04 | locus YJL187C, strain SWE1, hits give low values 1.02 | locus YJR043C, strain POL32, hits give low values 1.01 | locus YJR066W, strain TOR1, hits give low values 0.921
